# Reference: PubChem BioAssay AID709 (SRMLSC, 2007)
# The whole screen tested about 65,000 compounds, of which about 3,600 (5.5%) were called active. The full list was thinned out, with actives kept by preference. Unmarked numbers belong to inactive results.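 The calls were made as follows: active = at 10 µM, mean starting fluorescence two-fold or more over control wells; inactive = the rest.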
# Experiment: intrinsic fluorescence of library compounds, ex339/em460 – biochemical, MLSMR library, data from DPM-DC assay, artefact control, profiling panel (AID 709);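 also: signal is the first read of a kinetic run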
# Settings: compound autofluorescence, ex339/em460 nm, NADH buffer; at 10 µM; active compounds read high; 1 = no-compound wells, NADH background
row,SMILES,fluorescence fold increase
1,COc1cc(C2C(C#N)=C(N)Oc3n[nH]c(-c4ccccn4)c32)cc(OC)c1OC (stereo not given),1.09
2,Cc1cccc2cc(C#N)c(N3CCCC3)nc12,1.58
3,Cc1ccc(OCc2nc(C#N)c(N3CCCC3)o2)cc1,1.03
4,CCOC(=O)C1=C(C)N=c2s/c(=C\C(=O)OC)c(=O)n2C1c1ccc(OC)cc1 (stereo not given),1.08
5,CCOC(=O)c1c(NC(=O)c2ccc(Br)o2)sc2c1CCCC2,2.17 (active)
6,Cc1cc(C)nc(NC(=O)C(C)N2C(=O)c3ccccc3C2=O)n1 (stereo not given),1.09
7,Cc1cc(N2C(=O)c3ccc(C(=O)NCc4ccccc4)cc3C2=O)no1,1.1
8,CCOc1ccccc1N(CC(=O)NC1CCCCC1)C(=O)CCCC(=O)Nc1ccccn1,1.08
9,COc1ccc(-c2noc(-c3cccc(OC)c3OC)n2)cc1OC,1.12
10,CC(C)Oc1ccc(C(=O)Nc2cc(=O)n(C)c(=O)n2C)cc1,1.01
11,CCC(C)(C)n1nnnc1C(c1cccs1)N1CCN(c2nc3ccccc3s2)CC1 (stereo not given),1.35
12,O=C(Nc1ccccc1N1CCN(C(=O)c2ccccc2)CC1)c1ccc2c(c1)OCO2,1.1
13,C=CCSc1nc2ccccc2[nH]1,1.11
14,CCn1c(COc2ccccc2)nnc1SCC(=O)Nc1ccc2c(c1)OCCO2,1.12
15,CCN(c1ccccc1)S(=O)(=O)c1cccc(C(=O)O)c1,0.98
16,O=C(Cn1c(-c2ccccn2)nc2ccccc21)NCCN1CCOCC1,1.39
17,CCCOP(=O)(c1ccc(N(C)C)cc1)C(O)c1cc(OC)c(OC)c(OC)c1 (stereo not given),1.13
18,COc1cc(-c2nc(-c3ccncc3)no2)cc(OC)c1OC,1.03
19,O=C(c1c(Cl)nc2sccn12)N1CCCc2ccccc21,1
20,Cc1ccc(N(C(=O)CC2NC(=O)NC2=O)C2(C(=O)NC3CCCC3)CCCCC2)cc1 (stereo not given),1.11
21,O=C(Nc1ccc(-c2nnc(-c3ccccc3)o2)cc1)c1ccc(Br)o1,1.45
22,CCOC(=O)/C=c1\s/c(=C\c2ccccc2OC)c(=O)n1CC(=O)N1CCOCC1,1.14
23,O=C(NCCc1ccc2c(c1)OCCO2)c1cc2ccccc2o1,1.11
24,O=P(c1ccc2c(c1)OCCO2)(N1CCOCC1)N1CCOCC1,1.13
25,COc1ccc(OC)c2c1sc(=NC(=O)CN1C(=O)CCC1=O)n2C,1.13

row,SMILES,fluorescence fold increase
1,O=c1c(-c2ccccc2)coc2c(CN3CCOCC3)c(O)ccc12,2.45 (active)
2,Cc1nc2ccc(NC(=O)N3CCC(c4ccccc4)C3)cc2nc1C (stereo not given),2.93 (active)
3,COc1c(O)cccc1-c1nnn(CCC(=O)OCC(=O)c2ccccc2)n1,1.07
4,O=C(Cn1c(=S)nc2ccccn21)N1CCc2ccccc2C1,1.17
5,O=C(Nc1ccncc1)c1c(F)cccc1F,1.11
6,O=C(Nc1nccs1)C1CCCN1S(=O)(=O)c1cccc2cccnc12 (stereo not given),1
7,CCCOc1ccc(CN(CCO)CCO)cc1C(=O)OC,1.07
8,COC(=O)c1[nH]c2ccccc2c1NC(=O)CN1CCCc2ccccc21,1.14
9,CC(C)(CNCC(O)c1ccccc1)N1CCOCC1 (stereo not given),1.05
10,CCOc1ccc(CNC(=O)C2CCC(=O)N2C2CCCC2)cc1OC (stereo not given),1.07
11,CC(C)C(C(=O)NC1CCCCC1)N(CC1CCCO1)C(=O)CNS(=O)(=O)c1ccc(F)cc1 (stereo not given),1.11
12,COc1ccc(CC(=O)Nc2ccc(-c3nnc(-c4ccc(C)cc4)o3)cc2)cc1,2.89 (active)
13,COc1ccccc1N1CCN(C(=O)c2cc3c(-c4ccc(Cl)cc4)nn(C)c3s2)CC1,1.07
14,CCOC(=O)c1[nH]c2ccc(OC)cc2c1NC(=O)N1CCOCC1,3.83 (active)
15,N#Cc1c(N)n(CCOC(=O)c2ccc(Cl)cc2)c2nc3ccccc3nc12,2.28 (active)
16,COc1cccc(C(=O)c2cc3ccc(O)cc3oc2=O)c1,1.05
17,COc1ccc(-c2nnc(SCC(=O)c3cccs3)o2)c(OC)c1,1.12
18,COc1cccc(NC(=O)CN(C)S(=O)(=O)c2ccc(C)cc2)c1,1.1
19,CC1(C)CC(=O)C(C2=NC(C)(C)Cc3ccccc32)=C(O)C1,1.05
20,Cc1ccc2[nH]c3c(c2c1)CN(C(=O)CN1CCN(c2ccccc2)CC1)CC3,1.21
21,COc1cc2c(cc1NC(=O)CN1CCN(S(=O)(=O)c3ccc(F)cc3)CC1)oc1ccccc12,2.72 (active)
22,COc1ccc(CNC2CCCCC2)cc1,1.1
23,CCOC(=O)CN1C(=O)C(O)(CC(=O)c2ccccn2)c2ccccc21 (stereo not given),1.04
24,Cc1nc2ccccc2cc1O,2.48 (active)
25,O=C(CN1CCN(C(=O)c2cccc(F)c2)CC1)Nc1ccccc1F,1.17

row,SMILES,fluorescence fold increase
1,COc1ccc(-c2nc(-c3ccccc3)no2)c(OC)c1,1.12
2,Cc1ccc(C(=O)Nc2ccc3c(c2)OCO3)cc1S(=O)(=O)N1CCCCC1,1.08
3,CCOC(=O)Cc1c(C)nc2c(C#N)c(C)nn2c1C,3.62 (active)
4,O=S(=O)(O)c1nc2ccccc2n1Cc1ccc(Cl)cc1,1.22
5,COC(=O)c1ccc(OC(=O)c2nn(C)cc2Cl)c(OC)c1,1.11
6,O=C(Nc1ccc2c(c1)nc1n2CCCCC1)c1cc(S(=O)(=O)N2CCOCC2)ccc1Cl,1.09
7,Cc1ccc2cc(C#N)c(SCC(=O)NCC3CCCO3)nc2c1C (stereo not given),1.14
8,c1ccc(-c2[nH]ncc2-c2nc3ccccc3[nH]2)cc1,1.2
9,Cc1ccc(NC(=O)c2nc[nH]c2C(=O)N2CCCCC2)c(C(=O)c2ccccc2)c1,1.13
10,CCNCc1cc2cc(C)ccc2[nH]c1=O,1.39
11,c1ccc(-n2ncc(-c3nn[nH]n3)n2)cc1,1.08
12,Cn1nc(-c2ccc(Cl)cc2)c2cc(C(=O)NCc3ccco3)sc21,2.11 (active)
13,Cc1ccc(C(=O)Nc2nnc(-c3ccncc3)s2)o1,2.14 (active)
14,Cc1cc(N2CCCC2)n2nc(C)c(-c3ccccc3)c2n1,1.68
15,Cc1noc(C)c1COC(=O)Cn1c(C)nc2ccccc21,1.09
16,CCCCCC(=O)Nc1ccc2oc(-c3ccncc3)nc2c1,3.72 (active)
17,CCOc1ccccc1NC(=O)CCN1CCN(S(=O)(=O)c2ccc(OC)cc2)CC1,1
18,CCOC(=O)c1nc(N)sc1C(=O)OCC,1.12
19,Cc1ccc(S(=O)(=O)c2c(N)n(C)c3nc4ccccc4nc23)cc1,3.95 (active)
20,Cc1ccc(S(=O)(=O)N2CCC(C(=O)N[C@@H](C)C(=O)NCCc3ccccc3)CC2)cc1,1.11
21,COc1ccc(-c2cc3ccc(OCc4nn[nH]n4)cc3oc2=O)cc1,3.01 (active)
22,Cc1ccccc1CN1CCN(CC(=O)NCc2ccccn2)C1=O,1.13
23,CCC(=O)Oc1cccc(C(=O)Nc2ccc(-c3nnc(-c4ccco4)o3)cc2)c1,1.53
24,O=C1CC(c2cccc(Br)c2)C2=C(CCCC2=O)N1 (stereo not given),2.04 (active)
25,CCN1CCc2c(C#N)c(NCc3ccccc3)nc(NCCO)c2C1,2.3 (active)
